A short description of test [1]: Inducers of the Endoplasmic Reticulum Stress Response (ERSR) in human glioma: Validation (AID 504836). An outline of the steps: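 Stably transfected U87-MG human glioma cells carrying a GRP78-based luminescent sensor were seeded at 1000 cells/well, pin-dosed with compounds and incubated 16 h. Luciferase reagent was then added, and end-point luminescence was read after 10 min at room temperature.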

Test [2] concerns the target Bile acid receptor (Homo sapiens) (UniProt Q96RI1). Put plainly: qHTS assay for small molecule agonists of farnesoid X receptor signaling (AID 588527; calls by dose curve; also: series mostly up to about 77 µM). As to conditions: HEK293T FXR-UAS-bla, beta-lactamase ratio, 16 h; stronger effect = higher value. An outline of the steps: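 Quantitative HTS used FXR-UAS-bla HEK293T cells with 16 h compound incubation at 37 C. EC50 values came from concentration-response curves normalized to chenodeoxycholic acid.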
Background: In qHTS, concentration-response curves come from the screen itself.

The target of test [3] is Ubiquitin carboxyl-terminal hydrolase 1 (Homo sapiens) (UniProt O94782). Nature of the test: Inhibitors of USP1/UAF1: Pilot qHTS (AID 504865). Also: nearly all actives have a fitted effect of over 35% in size. Also: potency is read from the fitted curve at half-maximal effect. An outline of the steps:
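USP1/UAF1 complex (1nM) preincubated with compound 15 min at room temperature, then Ub-Rho substrate (150nM final) added. Fluorescence read kinetically at 480/540 nm, 6 reads every 60 seconds. Buffer: 50mM HEPES pH 7.8, 0.5mM EDTA, 0.1 mg/ml BSA, 1mM TCEP, 0.01% Tween-20.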

Test [4] addresses Estrogen receptor (Homo sapiens) (UniProt P03372). Put plainly: qHTS assay for small molecule agonists of estrogen receptor alpha signaling (AID 588514; calls by dose curve; also: nearly all actives have a fitted effect of over 70% in size). An outline of the steps:
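Read-out: CCF4 fluorescence from a beta-lactamase reporter in ER-alpha-UAS-bla HEK 293 cells after 18 hrs of compound exposure at 37 C. Normalized to 20 nM 17-beta-estradiol (100%) and DMSO (0%).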

The target of test [5] is Glucocorticoid receptor (Homo sapiens) (UniProt P04150). Put plainly: qHTS assay for small molecule agonists of glucocorticoid receptor signaling (AID 588532; active = well fitted curve in the direction sought with a large enough effect in the signal ratio, with a control signal flat; the % refers to the signal ratio). As to conditions: HeLa MMTV-bla, beta-lactamase ratio, agonist, 18 h; stronger effect = higher value; percent of dexamethasone control, DMSO zero. The essentials: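 MMTV-bla HeLa, beta-lactamase reporter; medium with 1% charcoal/dextran-stripped FBS; cpds up to 92 uM, 18 h, 37 C; CCF4 readout 460/530 nm; Hill fit → EC50, efficacy vs 0.1 uM dexamethasone = 100%.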

Test [6] in a line: qHTS for Inhibitors of ATXN expression: Validation (AID 588378). Also: series mostly up to about 57 µM; nearly all actives have a fitted effect of over 75% in size. The essentials: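 Luminescence from an ATXN2-FFLuc reporter in HEK293 cells served as read-out after 24 h compound treatment at 37 degrees C; CellTiter-Fluor fluorescence was recorded first to assess viability.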
The nature of test [7]: qHTS for Inhibitors of ATXN expression: Validation of Cytotoxic Assay (AID 588349). The essentials: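 Cytotoxicity counter-screen: HEK293 cells exposed to compound titrations, 72 hr, 37 degrees C. Read-out is intracellular ATP (CellTiter Glo luminescence) as a viability measure.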

Where “and” joins values, the source holds several entries; their conditions need not be identical. Equal entries are not always repeated. Unmarked numbers belong to inactive results. Records with an inconclusive call do not appear. Where a call stands in place of a potency, no number is given. Calls of active or inactive are those of the source. Unless noted, calls follow the shape of the dose curve; as a rule, active = well fitted curve in the direction sought with a large enough effect; inconclusive = small, poorly fitted or top-dose-only effect, or another doubt; inactive = no such curve, though single readings can be large; an effect the other way counts as inactive or inconclusive.

Sequence of Ubiquitin carboxyl-terminal hydrolase 1 (Homo sapiens) (O94782 whole entry, looked up): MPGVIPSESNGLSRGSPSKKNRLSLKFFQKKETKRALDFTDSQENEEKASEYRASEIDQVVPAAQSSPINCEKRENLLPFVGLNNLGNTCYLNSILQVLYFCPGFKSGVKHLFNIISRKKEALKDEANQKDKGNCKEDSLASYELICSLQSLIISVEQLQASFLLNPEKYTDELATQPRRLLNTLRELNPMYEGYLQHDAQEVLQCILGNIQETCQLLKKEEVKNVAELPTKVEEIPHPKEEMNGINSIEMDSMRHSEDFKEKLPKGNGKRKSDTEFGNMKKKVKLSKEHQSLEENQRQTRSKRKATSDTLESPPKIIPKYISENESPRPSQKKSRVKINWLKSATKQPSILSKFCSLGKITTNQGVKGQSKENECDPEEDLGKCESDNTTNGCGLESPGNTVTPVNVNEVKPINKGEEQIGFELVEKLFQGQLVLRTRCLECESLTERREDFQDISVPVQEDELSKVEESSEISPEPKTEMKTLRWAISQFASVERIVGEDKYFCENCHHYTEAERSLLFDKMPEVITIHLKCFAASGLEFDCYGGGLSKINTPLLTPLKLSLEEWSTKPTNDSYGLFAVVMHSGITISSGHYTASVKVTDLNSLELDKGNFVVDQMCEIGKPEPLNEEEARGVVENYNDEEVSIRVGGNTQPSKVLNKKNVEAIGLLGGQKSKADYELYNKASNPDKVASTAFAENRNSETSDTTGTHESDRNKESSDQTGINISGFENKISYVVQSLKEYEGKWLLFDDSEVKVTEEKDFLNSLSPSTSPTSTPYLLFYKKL
Sequence of Bile acid receptor (Homo sapiens) (Q96RI1 whole entry, looked up): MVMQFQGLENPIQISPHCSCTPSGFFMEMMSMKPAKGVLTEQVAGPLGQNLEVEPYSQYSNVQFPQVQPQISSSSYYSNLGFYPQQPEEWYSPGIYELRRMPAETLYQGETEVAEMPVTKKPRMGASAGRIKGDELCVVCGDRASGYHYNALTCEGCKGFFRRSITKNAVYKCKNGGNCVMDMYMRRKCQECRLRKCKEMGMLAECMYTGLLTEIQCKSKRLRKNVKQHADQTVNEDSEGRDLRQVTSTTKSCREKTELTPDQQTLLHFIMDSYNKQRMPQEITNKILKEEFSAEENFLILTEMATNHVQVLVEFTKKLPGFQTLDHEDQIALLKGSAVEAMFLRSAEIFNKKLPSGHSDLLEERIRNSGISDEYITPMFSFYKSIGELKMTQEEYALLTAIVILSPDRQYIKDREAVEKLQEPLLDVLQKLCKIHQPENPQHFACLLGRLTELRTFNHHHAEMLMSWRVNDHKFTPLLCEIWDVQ
Sequence of Glucocorticoid receptor (Homo sapiens) (P04150 whole entry, looked up): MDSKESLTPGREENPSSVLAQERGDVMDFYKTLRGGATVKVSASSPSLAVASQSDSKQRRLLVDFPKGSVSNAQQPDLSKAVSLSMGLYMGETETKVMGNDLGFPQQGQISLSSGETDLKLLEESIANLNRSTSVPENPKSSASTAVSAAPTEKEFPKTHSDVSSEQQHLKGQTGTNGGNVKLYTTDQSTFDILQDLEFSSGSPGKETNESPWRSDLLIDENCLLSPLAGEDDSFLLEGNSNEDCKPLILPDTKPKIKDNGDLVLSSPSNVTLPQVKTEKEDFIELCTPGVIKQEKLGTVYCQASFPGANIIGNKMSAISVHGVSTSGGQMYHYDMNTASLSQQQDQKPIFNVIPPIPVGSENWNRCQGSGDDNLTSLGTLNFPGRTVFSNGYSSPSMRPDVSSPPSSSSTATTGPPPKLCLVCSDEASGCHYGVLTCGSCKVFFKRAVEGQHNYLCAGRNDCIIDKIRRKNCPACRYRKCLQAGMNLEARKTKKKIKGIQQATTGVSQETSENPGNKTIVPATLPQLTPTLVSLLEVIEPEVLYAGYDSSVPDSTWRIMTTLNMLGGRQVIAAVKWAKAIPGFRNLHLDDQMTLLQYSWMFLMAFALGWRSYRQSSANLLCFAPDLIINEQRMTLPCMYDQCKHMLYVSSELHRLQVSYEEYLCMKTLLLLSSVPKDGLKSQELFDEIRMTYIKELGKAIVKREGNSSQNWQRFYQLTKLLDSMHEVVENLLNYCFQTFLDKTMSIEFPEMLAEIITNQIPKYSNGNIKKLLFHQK
Sequence of Estrogen receptor (Homo sapiens) (P03372 whole entry, looked up): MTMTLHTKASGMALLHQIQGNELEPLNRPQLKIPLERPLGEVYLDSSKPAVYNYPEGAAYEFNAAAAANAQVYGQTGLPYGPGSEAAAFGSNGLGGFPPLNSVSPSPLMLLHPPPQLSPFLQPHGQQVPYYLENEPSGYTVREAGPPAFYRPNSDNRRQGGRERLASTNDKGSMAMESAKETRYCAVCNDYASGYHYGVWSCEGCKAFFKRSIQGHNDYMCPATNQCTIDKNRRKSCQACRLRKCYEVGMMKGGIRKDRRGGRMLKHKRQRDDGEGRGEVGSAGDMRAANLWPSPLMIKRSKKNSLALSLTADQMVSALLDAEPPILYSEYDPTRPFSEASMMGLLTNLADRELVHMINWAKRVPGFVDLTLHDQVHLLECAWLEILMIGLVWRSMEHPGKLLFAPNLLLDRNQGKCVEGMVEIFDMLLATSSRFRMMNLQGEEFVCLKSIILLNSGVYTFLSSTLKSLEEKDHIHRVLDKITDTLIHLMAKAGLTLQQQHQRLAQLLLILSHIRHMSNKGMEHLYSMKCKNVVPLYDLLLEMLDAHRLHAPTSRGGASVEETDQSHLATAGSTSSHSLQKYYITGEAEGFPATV

As to `OCCN(CCO)c1nc(N2CCCCC2)c2nc(N(CCO)CCO)nc(N3CCCCC3)c2n1`, in test [1], the outcome was inactive.
The same measure, in the same setting: the result for `COc1cc2nc(N(C)CCCNC(=O)C3CCCO3)nc(N)c2cc1OC` (configuration not stated) reads “inactive”.
On the same count and under the same terms, the result for `COc1cc2nc(N3CCN(C(=O)C4COc5ccccc5O4)CC3)nc(N)c2cc1OC` (configuration not stated) reads “inactive”; that for `CC/C(=C(\c1ccccc1)c1ccc(OCCN(C)C)cc1)c1ccccc1`, “inactive”.
The same measure, in the same setting: the result for `NNc1nncc2ccccc12` reads “inactive”; that for `CN[C@H]1CC[C@@H](c2ccc(Cl)c(Cl)c2)c2ccccc21`, “inactive”.
On to `CCCN(CCC)CCc1cccc2c1CC(=O)N2`, for which, in test [1], the compound was called inactive.
Same read-out and setting: the value for `CN(C)CC[C@@H](c1ccc(Br)cc1)c1ccccn1` was “inactive”.
Consider `Cc1[nH]c(=O)c(C#N)cc1-c1ccncc1`, for which, in test [1], the compound was called inactive.
Same read-out and setting: the value for `COc1cc2nc(N3CCN(C(=O)c4ccco4)CC3)nc(N)c2cc1OC` was “inactive”.
Still for that read-out and setting: the value for `CN1CCN(CCCN2c3ccccc3Sc3ccc(C(F)(F)F)cc32)CC1` was “inactive”; that for `C[C@](N)(Cc1ccc(O)c(O)c1)C(=O)O` was “inactive”.
On the same count and under the same terms, the result for `Cc1ccccc1N1C(=O)c2cc(S(N)(=O)=O)c(Cl)cc2NC1C` (configuration not stated) reads “inactive”; that for `CN1CCN(CCCN2c3ccccc3Sc3ccc(Cl)cc32)CC1`, “inactive”.
Regarding `O=C1NC(=O)C(c2ccccc2)(c2ccccc2)N1`, the outcome in test [1] was inactive.
Take `CCN(CC)CCCC(C)Nc1ccnc2cc(Cl)ccc12` (configuration not stated): the compound was called inactive in test [1].
The same measure, in the same setting: the value for `O=C(c1ccccc1)c1ccc2n1CCC2C(=O)O` (configuration not stated) was “inactive”.
Turning to `CC1=C(/C=C/C(C)=C/C=C/C(C)=C/C(=O)Nc2ccc(O)cc2)C(C)(C)CCC1`, in test [1], the compound was classed as inactive. Moreover, in test [2], the activation is -5.41%.
For the compound `CN(C)CCOC(C)(c1ccccc1)c1ccccn1` (configuration not stated), the compound was called inactive in test [1]. Moreover, in test [2], the activation is -1.68%.
As for `CC1NCCOC1c1ccccc1` (configuration not stated), the Potency entry in test [3] was “inactive”.
Same read-out and setting: the value for `O=[N+]([O-])c1cc([As](=O)(O)O)ccc1O` was “inactive”.
For `CC(C)C(=O)Nc1ccc([N+](=O)[O-])c(C(F)(F)F)c1`, the outcome in test [1] was inactive. In addition, the Potency result in test [4] is “inactive”. Moreover, the activation in test [2] is -2.87% and 6.82%.
For the compound `O=c1[nH]cc(F)c(=O)[nH]1`, the call in test [1] was inactive. The activation in test [2] is -1.24%.
`COc1ccc(Cl)cc1C(=O)NCCc1ccc(S(=O)(=O)NC(=O)NC2CCCCC2)cc1`: the result in test [1] was inactive. Further, the activation in test [2] was 0.916%.
Consider `CS(=O)c1ccc(-c2nc(-c3ccc(F)cc3)c(-c3ccncc3)[nH]2)cc1` (configuration not stated), for which, in test [3], the Potency entry is “inactive”.
For the compound `Clc1ccc(C(c2ccccc2Cl)C(Cl)Cl)cc1` (configuration not stated), in test [1], the compound was called inactive. In test [2], the activation is 3.36%.
Consider `Cn1c(CCCC(=O)O)nc2cc(N(CCCl)CCCl)ccc21`, for which, in test [3], the Potency entry was “inactive”.
As to `COc1cc([C@@H]2c3cc4c(cc3[C@H](O)[C@H]3COC(=O)[C@H]23)OCO4)cc(OC)c1OC`, the Potency result in test [3] was “inactive”.
On to `Cc1cn([C@H]2C=C[C@@H](CO)O2)c(=O)[nH]c1=O`, for which the compound was called inactive in test [1]. For the same compound, the activation in test [2] was -2.48% and 1.31% and -0.393%.
On to `O=C(CCCN1CCC(O)(c2ccc(Cl)cc2)CC1)c1ccc(F)cc1`, for which the result in test [1] was inactive. Also, the activation in test [2] was -8.42%.
The corresponding values for `Cc1ccccc1C(OCCN(C)C)c1ccccc1` (configuration not stated) are “inactive” and -1.23%.
The corresponding values for `CC1(C)NC(=O)N(c2ccc([N+](=O)[O-])c(C(F)(F)F)c2)C1=O` are “inactive” and 0.399%.
Consider `O=P1(NCCCl)OCCCN1CCCl` (configuration not stated), for which, in test [3], the Potency entry was “inactive”.
For `CC(COc1ccccc1)N(CCCl)Cc1ccccc1` (configuration not stated), the result in test [1] was inactive. Moreover, in test [3], the Potency result was “inactive”. Further, the activation in test [5] is -12.9%.
With `Cc1ccc(-c2nc3ccc(C)cn3c2CC(=O)N(C)C)cc1`, the Potency entry in test [3] is “inactive”.
Still for that read-out and setting: the value for `O=C(NC(O)C(Cl)(Cl)Cl)NC(O)C(Cl)(Cl)Cl` (configuration not stated) was “inactive”.
Same read-out and setting: the value for `CN(C)CCc1ccc(O)cc1` was “inactive”.
On to `CN(Cc1cnc2nc(N)nc(N)c2n1)c1ccc(C(=O)N[C@@H](CCC(=O)O)C(=O)O)cc1`, for which, in test [1], the result was inactive. In addition, the activation in test [2] was -5.02%.
In the case of `C#CCOC(C(=O)OCCN(C)C)(c1ccccc1)c1ccccc1`, the Potency result in test [3] was “inactive”.
Take `CC(C)OC(=O)C(C)(C)Oc1ccc(C(=O)c2ccc(Cl)cc2)cc1`: in test [1], the outcome was inactive. Moreover, the activation in test [2] is 2.77%.
Consider `Cc1c(OCC(F)(F)F)ccnc1CS(=O)c1nc2ccccc2[nH]1` (configuration not stated), for which the compound was classed as inactive in test [1]. The Potency entry in test [6] was “inactive”.
Regarding `CC(=O)Nc1cc([As](=O)(O)O)ccc1O`, the Potency entry in test [3] is “inactive”.
With `CN(C)CCC=C1c2ccccc2CCc2ccccc21`, the outcome in test [1] was inactive. The Potency result in test [3] is “inactive”. The activation in test [2] is -2.7% and 0.944%; in test [5], -8.68%.
As to `NCCc1cc(O)c(O)cc1O`, the Potency in test [3] was 50.1 µM (active).
On the same count and under the same terms, the result for `CC(C)NCC(O)c1ccccc1Cl` (configuration not stated) reads “inactive”.
As to `CC(C)NCC(O)c1ccc(O)c(O)c1` (configuration not stated), the result in test [1] was inactive. Also, the Potency entry in test [7] was “inactive”.
Consider `CCC(C(N)=O)N1CCCC1=O` (configuration not stated), for which, in test [3], the Potency result was “inactive”.
